These results are taken from publication PMC5540273 (PLoS ONE, 2017).

Some test systems named below: KIT-autoinhibited; KIT; LATS1; LATS2; LCK; LIMK1; LIMK2; LRRK2; LTK; LYN; MAK; MAP3K15; MAP3K1; MAP3K2; MAP3K3.
Holding throughout (settings): concentration: 1 μM, replicates: in singlicate; n = 1
Another assay relates to T1, JNK2.
T1 construct: gene MAPK9

A further assay deals with T2, JNK3.
T2 construct: gene MAPK10

For another assay, the system named is T3, LKB1.
T3 construct: gene STK11

The next assay concerns T4, LOK.
T4 construct: gene STK10

Another assay relates to T5, LZK.
T5 construct: gene MAP3K13
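Also: KINOMEscan kinase panel screen.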

For the molecule `CCC(=O)c1c(-c2ccccc2)c2cc(Cl)ccc2c(=O)n1Cc1cc(S(C)(=O)=O)n(CC(F)F)n1`, the “%Inh” value is 99.4% in the assay on JNK2; 99.4% in the assay on JNK3; 0% with KIT-autoinhibited; 5% with KIT; 0% in the assay with LATS1; 0% in the assay on LATS2. Moreover, the “%Inh” value in the assay with LCK, with LIMK1, with LIMK2, with LKB1, with LOK and in the assay with LRRK2 was 0% each time. Besides, the “%Inh” value in the assay with LTK was determined as 0%; in the assay on LYN, 0%; in the assay with LZK it was 0%; in the assay on MAK, 14%; in the assay on MAP3K15, 2%; in the assay on MAP3K1 it was 0%. Further, the “%Inh” value in the assay with MAP3K2 and in the assay on MAP3K3 was 0% in each case.
As to `Cc1nc(N(C)[C@H]2CN(C(=O)CC#N)CC[C@H]2C)c2cc[nH]c2n1`, the “%Inh” value in the assay with JNK2 turned out to be 0%; in the assay with JNK3 it was 0%; with KIT-autoinhibited it was 0%; in the assay with KIT it was 0%; with LATS1, 7%; in the assay with LATS2, 13%. Also, the “%Inh” value with LCK is on record as 0%; in the assay with LIMK1, 0%; in the assay with LIMK2 it was 16%; in the assay on LKB1 it was 0%; in the assay on LOK, 0%; in the assay with LRRK2, 0%. The “%Inh” value turned out to be 0% with LTK; 0% with LYN; 0% with LZK; 9% in the assay with MAK; 0% with MAP3K15; 10% in the assay with MAP3K1. Also, the “%Inh” value with MAP3K2 is on record as 10%; in the assay on MAP3K3, 7%.
On to `Nc1ncnc2c1ncn2-c1cccc2ccccc12` [SKF-97184], for which the “%Inh” value in the assay on JNK2 is 0%; with JNK3, 0%; in the assay with KIT-autoinhibited it was 20%; in the assay with KIT it was 8%; with LATS1 it was 18%; in the assay with LATS2, 0%. The “%Inh” value was determined as 0% in the assay on LCK; 0% with LIMK1; 0% in the assay on LIMK2; 92.8% with LKB1; 3% in the assay with LOK; 4% with LRRK2. In addition, the “%Inh” value with LTK was 0%; in the assay with LYN, 15%; with LZK, 34%; with MAK, 30%; in the assay on MAP3K15, 9%; with MAP3K1 it was 5%. Besides, the entries for the “%Inh” value in the assay with MAP3K2 and with MAP3K3 were 18% and 0%, respectively.
Consider `OCCCNc1nccc(-c2c(-c3cccc(C(F)(F)F)c3)nn3cc(C(F)(F)F)ccc23)n1` [GW630813], for which the “%Inh” value is listed as 13% with JNK2; 15% with JNK3; 13% in the assay on KIT-autoinhibited; 2% in the assay on KIT; 0% with LATS1; 0% with LATS2. For the same molecule, the “%Inh” value is 0% in the assay on LCK; 0% in the assay on LIMK1; 12% in the assay on LIMK2; 16% in the assay on LKB1; 0% in the assay on LOK; 0% in the assay on LRRK2. In addition, the “%Inh” value in the assay with LTK came out at 4%; in the assay with LYN it was 0%; in the assay with LZK, 43%; in the assay on MAK it was 16%; with MAP3K15, 0%; in the assay on MAP3K1, 0%. The “%Inh” value in the assay on MAP3K2 and in the assay on MAP3K3 was 0% in each case.
Regarding `COc1cc2ncn(-c3cc(OCCCc4ccccc4)c(C(N)=O)s3)c2cc1OC` [GSK205189], the “%Inh” value in the assay on JNK2 is on record as 21%; in the assay with JNK3, 12%; in the assay on KIT-autoinhibited it was 0%; in the assay on KIT it was 13%; with LATS1, 0%; in the assay on LATS2, 15%. The “%Inh” value in the assay on LCK came out at 16%; with LIMK1, 0%; in the assay with LIMK2, 0%; in the assay on LKB1 it was 0%; in the assay with LOK, 40%; with LRRK2 it was 5%. For the same molecule, the “%Inh” value is reported as 0% with LTK; 0% in the assay on LYN; 0% with LZK; 4% with MAK; 0% in the assay on MAP3K15; 22% with MAP3K1. Moreover, the “%Inh” value in the assay with MAP3K2 and in the assay with MAP3K3 was 0% each time.
Take `O=c1cc(N2CCOCC2)nc2n(Cc3ccc(F)c(Cl)c3)ccn12` [GSK2297099]: the “%Inh” value in the assay with JNK2 worked out at 8%; in the assay on JNK3, 5%; in the assay with KIT-autoinhibited it was 0%; in the assay with KIT, 9%; in the assay with LATS1, 4%; in the assay with LATS2, 0%. In addition, the “%Inh” value is 0% with LCK; 7% in the assay on LIMK1; 6% in the assay with LIMK2; 0% with LKB1; 0% in the assay with LOK; 0% in the assay with LRRK2. The “%Inh” value in the assay on LTK is recorded as 0%; in the assay on LYN it was 2%; in the assay with LZK, 0%; with MAK, 28%; with MAP3K15 it was 0%; in the assay with MAP3K1, 4%. The results for the “%Inh” value with MAP3K2 and in the assay on MAP3K3 were 10% and 0%, respectively.
For the molecule `O=C(NCc1cccs1)c1cc(C(=O)c2c(Cl)cccc2Cl)c[nH]1` [GW823670], the “%Inh” value in the assay with JNK2 is on record as 0%; in the assay on JNK3 it was 0%; with KIT-autoinhibited, 4%; in the assay on KIT it was 0%; with LATS1, 0%; in the assay on LATS2, 0%. The “%Inh” value in the assay with LCK is given as 0%; in the assay with LIMK1 it was 6%; with LIMK2, 0%; with LKB1, 49%; in the assay on LOK, 21%; in the assay with LRRK2, 0%. Besides, the “%Inh” value in the assay with LTK was determined as 11%; in the assay on LYN, 1%; with LZK, 0%; with MAK, 0%; in the assay on MAP3K15, 0%; in the assay with MAP3K1, 0%. In addition, the “%Inh” value in the assay with MAP3K2 and with MAP3K3 was 0% throughout.
Take `CN1C(=O)C(Nc2cc(Cl)c(O)c(Cl)c2)=C(c2ccc(Cl)cc2)C1=O` [SB-404321]: the “%Inh” value in the assay on JNK2 amounted to 19%; in the assay on JNK3, 15%; in the assay with KIT-autoinhibited it was 26%; in the assay on KIT, 0%; with LATS1 it was 0%; in the assay on LATS2, 0%. Besides, the “%Inh” value in the assay on LCK is 0%; with LIMK1, 0%; with LIMK2, 0%; in the assay on LKB1 it was 32%; in the assay with LOK it was 0%; with LRRK2, 0%. For the same molecule, the “%Inh” value in the assay on LTK worked out at 0%; in the assay on LYN, 24%; in the assay with LZK, 6%; in the assay with MAK it was 0%; in the assay with MAP3K15, 0%; in the assay with MAP3K1 it was 0%. For the same molecule, the “%Inh” value in the assay with MAP3K2 and in the assay on MAP3K3 was 0% throughout.
Regarding `Cc1nn2c(=O)cc(N3CCOCC3)nc2n1Cc1cccc(Cl)c1Cl` [GSK2342769], the “%Inh” value worked out at 15% in the assay on JNK2; 5% in the assay with JNK3; 0% with KIT-autoinhibited; 10% in the assay on KIT; 0% in the assay on LATS1; 0% with LATS2. For the same molecule, the “%Inh” value was found to be 5% with LCK; 0% with LIMK1; 0% in the assay on LIMK2; 0% in the assay on LKB1; 0% in the assay with LOK; 22% in the assay with LRRK2. Also, the “%Inh” value in the assay on LTK amounted to 0%; in the assay on LYN it was 0%; with LZK it was 0%; in the assay with MAK, 20%; with MAP3K15, 9%; in the assay on MAP3K1, 17%. The “%Inh” value in the assay on MAP3K2 amounted to 16%; with MAP3K3 it was 0%.
Take `COc1cc2ncn(-c3cc(OCc4ccc(S(C)(=O)=O)cc4)c(C(N)=O)s3)c2cc1OC` [GW869979]: the “%Inh” value is listed as 18% in the assay with JNK2; 18% with JNK3; 21% in the assay on KIT-autoinhibited; 0% with KIT; 0% with LATS1; 39% in the assay on LATS2. Further, the “%Inh” value in the assay with LCK is 12%; in the assay with LIMK1 it was 11%; in the assay with LIMK2, 16%; in the assay on LKB1, 25%; in the assay on LOK it was 20%; in the assay with LRRK2, 29%. Besides, the “%Inh” value was 0% with LTK; 26% in the assay on LYN; 3% with LZK; 0% in the assay with MAK; 0% with MAP3K15; 8% with MAP3K1. The “%Inh” value with MAP3K2 is recorded as 9%; in the assay on MAP3K3 it was 0%.
